Compounds with a hit are over-represented: about 10% of the library has one in this group of screens.
HP1b binding inh = inhibitors of HP1-beta chromodomain binding to methylated histone tails; AlphaScreen HP1-beta / biotin-H3K9me3 peptide binding; Potency, µM (doses to about 114 µM), inactives show at the top dose activity change, negative = inhibition, most hits filed as inhibitors; 390,000 compounds, 0.56% hits; note: potency is the fitted concentration of half-maximal effect; nearly all actives have a fitted effect of over 70% in size
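Compound inhibition of the preformed complex between 50 nM HP1-beta and 50 nM biotinylated H3K9me3 peptide was read by AlphaScreen. Buffer was PBS pH 7.4 with 0.01% Tween-20. Incubations ran 30 min at room temperature, with 10 ug/mL donor/acceptor beads.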
JMJD2A Tudor = JMJD2A Tudor domain (human) inhibition; Potency, µM (series often up to 114 µM), without a hit: top-dose activity change, negative = inhibition, most hits filed as inhibitors; AlphaScreen JMJD2A-Tudor / H3K4me3 peptide binding; O75164; 390,000 compounds, 4.4% hits; note: potency is the fitted concentration of half-maximal effect; % is set by controls: 0 for no effect and ±100 for the full control effect; nearly all actives have a fitted effect of over 50% in size
BAZ2B block = blocks human BAZ2B; 360,000 compounds, 4.4% hits; Q9UIF8; AlphaScreen BAZ2B-H3K14Ac peptide displacement; Potency, µM (doses to about 114 µM), for inactives: at the top dose activity change, negative = inhibition, usual class: inhibitors; AID 504333; note: potency is the fitted concentration of half-maximal effect; % is set by controls: 0 for no effect and ±100 for the full control effect; nearly all actives have a fitted effect of over 60% in size
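AlphaScreen displacement of biotin-H3(5-23)K14Ac peptide (50 nM final) from BAZ2B (50 nM final) in PBS pH 7.4, 0.01% Tween-20; complex preformed 30 min RT, then compounds (top 110 uM) 30 min RT, beads 20 min dark.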
CtBP-E1A blk = blocks the CtBP interaction with E1A. AlphaScreen GST-E1A/His-CtBP binding, 1536-well; stronger effect = lower value. activity change, % (concentration not given with the values). 340,000 compounds, 0.49% hits. AID 651724; in the data active = activity change below about -65%; inconclusive = mostly about -30% to -63%; note: % is set by controls: 0 for no effect and ±100 for the full control effect
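In 5 uL wells, 23 nL compound meets equimolar GST-E1A and His-CtBP (5X stock 125 nM each) for 2 h, 37 °C. Beads (5X, 50 ug/mL) then 1 h, 37 °C, dark.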
Six1-Eya2 blk = Six1/Eya2 interaction inhibition | AlphaScreen GST-Six1/His-Eya2 binding, biochemical; stronger effect = lower value | Q15475+O00167 | activity change, % (no concentration beside the values) | 360,000 compounds, 0.56% hits | AID 651725; in the data active = activity change below about -65%; inconclusive = mostly about -30% to -63%; note: % is set by controls: 0 for no effect and ±100 for the full control effect
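GST-Six1 + His-Eya2 (5X stock: 250/500 nM); Tris pH 8.0, 300 mM NaCl, 0.05% BSA, 0.02% Tween 20; GSH donor/Ni acceptor beads; 1 h 37 °C dark; AlphaScreen readout.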
G9a inh = inhibitors of human histone lysine methyltransferase G9a; Q96KQ7; G9a H3K9 monomethylation, AlphaScreen, 2 h; Potency, µM (series often up to 102 µM), without a hit: at the highest dose activity, negative = inhibition, hits mostly inhibitors; 350,000 compounds, 8.8% hits; note: potency is the fitted concentration of half-maximal effect; % is set by controls: 0 for no effect and ±100 for the full control effect; nearly all actives have a fitted effect of over 75% in size
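Enzyme 20 nM + cpd, 15 min RT; add b-H3K9 pep 500 nM / SAM 20 uM; 2 h RT; anti-H3K9me1 Ab 0.5 ug/mL + SA donor / anti-rabbit acceptor beads 20 ug/mL each, 10 min; AlphaScreen read.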
The depositor's hits bear a star; ? = inconclusive; / = no result given; [ ] = another dose, or the depositor's remark. Unless noted, calls come from the whole dose curve; as a rule, active = well fitted inhibition curve with a large enough effect; inconclusive = small, poorly fitted or top-dose-only effect; inactive = no such curve, though single readings can be large or run the other way.

SMILES	HP1b binding inh	JMJD2A Tudor	BAZ2B block	CtBP-E1A blk	Six1-Eya2 blk	G9a inh
Cc1cc(N2CCN(C(=O)Oc3ccc([N+](=O)[O-])cc3)CC2)c2ccccc2n1	/	/	/	-5	-4	/
COc1ccc(-n2c(-c3ccc(Br)cc3)n[nH]c2=S)cc1	44%	32µM*	-37%	8	-8	-28%[0.501 µM]
Cn1cc(C(=O)N2CCN(c3cccc(Cl)c3)CC2)c(=O)c2cc(S(=O)(=O)N3CCOCC3)ccc21	22%	-20%	-8%[57.1 µM]	-6	-7	1%
COc1ccccc1N1CCN(C(=O)c2noc(C)c2[N+](=O)[O-])CC1	17%	-21%	-34%	-7	5	56µM*
CN(C)C(=O)CSc1ccc(S(=O)(=O)N2CCCC2)cn1	26%	-3%	-3%	-27	9	56µM*
Cc1[nH]n(-c2nc(-c3ccccc3F)cc(=O)[nH]2)c(=O)c1CCO	29%	-27%	5%	-22	-9	?
CCN(CC)CCCNC(=O)c1c2c(nc3ccccc13)C(=O)N(C1CCCCC1)C2	19%	-20%	-3%	/	/	8%[59 µM]
O=C(CCN1C(=O)S/C(=C/c2ccc(F)cc2)C1=O)Nc1ccc(O)c(C(=O)O)c1	12%[57 µM]	-25%	-20%	/	-1	45µM*
N=c1nc(SCCC(=O)O)ss1	52%	-11%	10%	-10	15	11µM*
CCOc1ccc(CNc2ccc(CNc3ncn[nH]3)cc2)cc1	21%	-34%	?	6	-9	-19%
Cc1cccc(NC(=S)N2CCN(C(=O)c3ccco3)CC2)c1C	33%	-2%	-24%	8	5	2%
CCC[n+]1c2ccccc2cc2ccccc21	-34%	20µM*	45µM*	-3	-2	3.5µM*
O=C(Cc1ccc(NC(=O)N2CCCCc3ccccc32)cc1)Nc1ccccc1Br	26%	-18%	-22%	/	/	-1%[59 µM]
CN(C)c1ccc(CN(C(=O)COc2ccc(Br)cc2)C2CCS(=O)(=O)C2)cc1 (stereo not given)	-29%	40µM*	45µM*	-19	-30	50µM*
Nc1ncnc2c1ncn2COC(CO)CO	4%[57 µM]	-2%[57.1 µM]	/	/	/	/
CCN(CC)S(=O)(=O)c1ccc(N2CCOCC2)c(NC(=O)c2ccccc2)c1	24%	-8%	-4%	10	-2	21%[59 µM]
CCc1ccc(Nc2n[n+](C)c(-c3ccncc3)s2)cc1	-16%	56µM*	56µM*	-6	-6	/
C#CCOCCOCCOCCNc1nc(N2CCN(C(=O)[C@H](CCCCN)n3cc([C@@H](N)C(C)CC)nn3)CC2)nc(N2CCN(C(=O)[C@H](Cc3ccc(O)cc3)n3cc([C@@H](N)CC(C)C)nn3)CC2)n1 (stereo not given in full)	26%	?	79µM*	-18	-13	?
Cc1sc2nc(CC(=O)NN)[nH]c(=O)c2c1C	-9%	-10%	0%	-18	-1	40µM*
CN1CCN(c2ncc3nc(CCc4ccccc4)c(=O)n(CCC#N)c3n2)CC1	/	/	/	/	/	-1%[12.7 µM]
Cc1ccccc1Nc1scc(-c2ccc(Cl)cc2)[n+]1-c1ccccc1C	?	?	7.9µM*	-23	?	20µM*
CCCCNC(=O)c1nn(-c2ccc(C)cc2)c(=O)n(C)c1=O	13%[57 µM]	-18%	-3%	/	/	-4%[59 µM]
CCc1sc(C(=O)Nc2nc(-c3ccccn3)cs2)cc1C	-7%	79µM*	/	-90*	-67*	/
CC(=O)C1=C(O)C(=O)N(c2cccnc2)C1c1cccc([N+](=O)[O-])c1 (stereo not given)	-5%	-31%	-21%	-5	1	?
O=C1/C(=C/c2cccs2)SC(=S)N1CC(=O)N1CCCCC1CCO (stereo not given)	39%	0%	?	/	-17	71µM*
SMILES	HP1b binding inh	JMJD2A Tudor	BAZ2B block	CtBP-E1A blk	Six1-Eya2 blk	G9a inh
CCN(CC)S(=O)(=O)c1cc(C(=O)Nc2ccccc2[N+](=O)[O-])ccc1Cl	?	?	?	16	?	28µM*
CN1CCN(c2nc(-c3cccnc3)nc3ccccc23)CC1	8%	-3%	/	0	-5	-13%[59 µM]
Nc1nc(CN2CCN(Cc3ccccc3)CC2)nc(Nc2ccc3c(c2)OCCO3)n1	27%	?	20µM*	-2	-13	-13%[12.7 µM]
CCN1CCN(c2ccc(S(=O)(=O)N3CCCCC3)cc2NC(=O)c2cccc(F)c2)CC1	-12%	-22%	-32%	-7	3	?
CC(C)CN1CCC(Oc2cccc(C(=O)NCCc3ccccc3)c2)CC1	27%	0%	-14%	-1	0	31%
CCOC(=O)c1ccc(-n2c(N)c(C(=O)NCc3ccco3)sc2=S)cc1	16µM*	25µM*	40µM*	-14	-27	?
CCCN1CCc2c(sc(NC(=O)CCS(=O)(=O)c3ccccc3)c2C(=O)OC)C1	25%	-15%	-19%	-7	-8	40µM*
CCCc1cc(=O)oc2c3c(ccc12)OCN(Cc1ccccc1OC)C3	45%	7%	0%	/	/	-2%[59 µM]
Nc1cc(=O)[nH]c(SCC(=O)N2CCCc3ccccc32)n1	17%	-12%	7%	-13	-3	8%[59 µM]
CCN(CC)C(=O)c1sc2[nH]c(=S)n(-c3ccccc3)c(=O)c2c1C	25%	?	?	8	0	-45%[0.501 µM]
Cc1ccc(CC(=O)NCc2ccc(F)cc2)cc1	17%	-1%	-16%	-2	0	?
CC1=CC(c2ccc(Cl)cc2)n2nc(NC(=O)c3ccccc3)nc2N1 (stereo not given)	54%	-30%	56µM*	-6	-14	14µM*
CN[C@@H]1[C@H](O[C@H]2[C@H](O[C@H]3[C@H](O)[C@@H](O)[C@H](N=C(N)N)[C@@H](O)[C@@H]3N=C(N)N)O[C@@H](C)[C@]2(O)C=O)O[C@@H](CO)[C@H](O)[C@H]1O	/	/	/	/	/	18µM*
Cc1ccc(CCC(=O)Nc2ccc(Cl)cc2)o1	7%	-10%	?	-7	-8	?
O=C(N/N=C/c1cccc(Cl)c1)C(c1ccncc1)N1CCOCC1 (stereo not given)	33%	17%	12%	-25	3	53%[59 µM]
Cc1cccc2sc(NC(=O)C3CCN(S(=O)(=O)c4cc([N+](=O)[O-])ccc4Cl)CC3)nc12	?	14µM*	?	-7	-13	7.9µM*
COC(=O)CCCC[C@@H]1O[C@H](CCc2ccccc2)Cc2[nH]c(=S)[nH]c(=O)c21	/	/	/	-2	0	/
CN(C)c1ccc(C(CNS(=O)(=O)c2ccc([N+](=O)[O-])cc2)N2CCOCC2)cc1 (stereo not given)	-12%	?	?	-7	-9	-3%[0.501 µM]
CCOC(=O)C1(CCCc2ccccc2)CCN(C(=O)c2cc(C)nn2CC)CC1	17%[57 µM]	-10%	-3%[57.1 µM]	/	5	-3%
